About 64,000 (15%) of roughly 420,000 compounds were called active. Not shown: some 27% with an inconclusive outcome. Calls come from the whole dose curve; as a rule, active = well fitted inhibition curve with a large enough effect; inconclusive = small, poorly fitted or top-dose-only effect; inactive = flat fitted curve, though single readings scatter. Only a sample is shown. Where a call stands in place of a potency, no number is given.
Test: qHTS for Inhibitors of human tyrosyl-DNA phosphodiesterase 1 (TDP1): qHTS in cells in absence of CPT; note: nearly all actives have a fitted effect of over 55% in size
Conditions: DT40 Tdp1-/- hTDP1 cells, no CPT, ATP luminescence, 48 h; activity change, negative = growth inhibition: at 46.2 µM (top of the series)
Outline: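 Cells were dispensed at 400 per well, compounds added by pin tool, plates incubated ≥48 hr at 37 °C, then CellTiter-Glo added for 30 min at room temperature before luminescence reading. Line: DT40 Tdp1-/- complemented with hTDP1; camptothecin omitted.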
Potency is the fitted concentration of half-maximal effect.

Compound	Potency
Cc1ccc(S(=O)(=O)N2CCN=C2SCc2c(F)cccc2Cl)cc1	11.6 µM (active)
O=[N+]([O-])/C=C/c1ccc2c(ccn2Cc2ccccc2)c1	4.11 µM (active)
CC(C)=CCc1ccc(O)c(=O)cc1C(C)C	20.6 µM (active)
CCC(C)N(C(=O)COC(=O)C1C(C(=O)OC)=C(C)NC(C)=C1C(=O)OC)C1CCS(=O)(=O)C1 (centres undefined)	inactive
Cc1cccc(NC(=O)C(C)SCc2ccccc2)c1 (centres undefined)	inactive
COc1ccc(-c2nn3c(=O)cc(CN4CCN(C(=O)c5ccc(OC)c(OC)c5)CC4)nc3s2)cc1	inactive
CCOc1c2ccc(C(=O)NCc3ccc4c(c3)OCO4)cc2nn1C	inactive
O=C(CCSc1ccccc1)NCCSc1ccccn1	inactive
CS(=O)(=O)N1CCN(C(=O)CSc2ccccc2)CC1	inactive
CC(=O)N1CC2(C)CN(C(C)=O)CC(C)(C1)C2=O	inactive
CC1=C(C(N)=O)C(c2ccc(Br)cc2)n2ncnc2N1 (centres undefined)	inactive
Cc1ccc(C)c2c1cc(C)c1nnc(SCC(=O)Nc3cccc(C(=O)O)c3)n12	inactive
COc1cc(-c2cc(C(=O)OCC(=O)Nc3ccc4c(c3)OCO4)c3ccccc3n2)cc(OC)c1OC	inactive
Cc1nnc(SCC(=O)Nc2cccc(N)c2)n1-c1ccccc1	inactive
CCOC(=O)c1ccc(NC(=O)c2cc(=O)[nH]c3ccccc23)cc1	inactive
COc1ccc(CCNC(=O)C(=O)NCc2ccccc2C)cc1OC	inactive
CCOC(=O)Cn1c(O)c(N=NC(=O)CNC(=O)Cc2ccccc2)c2ccccc21	inactive
C=CCCN(Cc1ccccc1)S(=O)(=O)c1ccccc1Br	inactive
CC(C)OCCCNC(=O)CNC(=O)c1cccs1	inactive
O=C(Nc1cccc(-c2cscn2)c1)C1CCN(Cc2ccsc2)CC1	inactive
N=C1C(=O)OCC1c1ccccc1NC(=O)CN1CCCCC1 (centres undefined)	inactive
O=C(NC1CCCCC1)c1ccc(Cn2c(SCc3ccccc3)nc3cccnc32)cc1	inactive
CC1(C)CC(=O)C=C(Nc2ccccc2)C1	inactive
CCCC(O)(CCC)C(=O)NN(C(=O)CCl)c1cccc(C)c1	5.8 µM (active)
COc1cccc(CNC(=O)C2CCN(S(=O)(=O)c3cccc4cccnc34)CC2)c1	inactive
Cc1cccc(N2CCN(C3=C(c4ccccc4)C(=O)c4ccccc43)CC2)c1C	11.6 µM (active)

Compound	Potency
Cc1cc(C)c(C#N)c(N2CCC(C(N)=O)CC2)n1	inactive
Cc1ccc(S(=O)(=O)N2CCN(C)CC2)cc1	inactive
Nc1nc(SCc2ccc([N+](=O)[O-])cc2)c2ncn(C3OC(CO)C(O)C3O)c2n1 (centres undefined)	inactive
Cc1ccc(C(=O)N2CCN(S(=O)(=O)N3CCOCC3)CC2)cc1	inactive
Cc1ccc(C(=O)NC2CCN(C(=O)N3CCOCC3)CC2)cc1	inactive
Cc1nnc(NC(=O)CCC(=O)N2CCC(C)CC2)s1	inactive
O=C(Nc1cccnc1)c1ccc(Cl)cc1[N+](=O)[O-]	inactive
CN(C(=O)CSc1nnc(-c2ccc(C(C)(C)C)cc2)n1C)C1CCS(=O)(=O)C1 (centres undefined)	inactive
c1ccc2c(c1)nnn2-c1ccncc1	5.17 µM (active)
O=C(Cn1c(=O)nc(-c2ccccc2)c2cc(Cl)ccc21)NCc1ccc(Cl)cc1	23.1 µM (active)
O=C(NCCCn1ccnc1)c1cc(-c2ccccc2)on1	7.31 µM (active)
COC(=O)c1nc(NC(=O)c2ccc(F)cc2)n[nH]1	inactive
O=C1c2ccccc2C(=O)N1CCOc1ccc(F)cc1	inactive
Cc1cc(OCC(=O)NC2CCN(C)CC2)ccc1[N+](=O)[O-]	inactive
COc1ccc(COC(=O)c2n[nH]c3ccccc23)cc1F	inactive
CCCNC(=O)C(CC)n1nc(CC)n2c(cc3oc(C)cc32)c1=O (centres undefined)	20.6 µM (active)
O=C(CSc1nnc(CN2CCCC2)n1-c1ccc(F)cc1)c1ccc2c(c1)OCO2	20.6 µM (active)
Cc1cc(NC(C)C)n2c(nc3ccccc32)c1C#N	inactive
C#CC(C)(CC)NC(=O)Cn1nnc(-c2ccc(OCc3c(F)cccc3Cl)cc2)n1 (centres undefined)	18.4 µM (active)
COC(=O)[C@@]1(Cc2ccc(F)cc2)[C@H]2c3cc(C(=O)N(C)C)n(CCc4c[nH]c5ccc(OC)cc45)c3C[C@H]2CN1C(=O)c1ccccc1	23.1 µM (active)
O=c1c2ccccc2c(-c2ccccc2)nn1-c1ccccn1	inactive
COc1ccccc1-c1nc(NCCNC(C)=O)c2ccccc2n1	inactive
Cc1c(Cl)cccc1NC(=S)NCc1ccc2c(c1)OCO2	inactive
CC(C)(C)NCC(O)COc1cccc2[nH]c(=O)[nH]c12 (centres undefined)	inactive
Cn1c(SCc2nc3ccccc3s2)nnc1-c1ccc2c(c1)OCO2	inactive
O=S(=O)(c1ccccc1)c1nc(Cc2ccccc2)oc1N1CCOCC1	inactive

Compound	Potency
COc1ccc(-c2cn3nc(N4CCCC(C(=O)NCCCOC(C)C)C4)sc3n2)cc1 (centres undefined)	18.4 µM (active)
CN(C)c1ccc(/C=C/c2sc3ccccc3[n+]2C)cc1	0.141 µM (active)
CCCCN(C(=O)c1nn(C)c(=O)c2ccccc12)c1c(N)n(CCC)c(=O)[nH]c1=O	inactive
Cc1ccc(C(=O)NCCNC(=O)c2cnccn2)cc1	inactive
CN(C)c1ccc2c(=O)[nH][nH]c(=O)c2c1	inactive
CN(C)S(=O)(=O)c1ccc(NC(=O)COC(=O)c2n[nH]c3ccccc23)cc1	13 µM (active)
COc1cccc(NCCC(=O)c2cccc([N+](=O)[O-])c2)c1	14.6 µM (active)
CC(C)(C)NC(=O)NC(=O)COC(=O)Cn1c(C(F)(F)F)nc2ccccc21	inactive
CN(C)S(=O)(=O)c1ccc(C(=O)N(Cc2cccnc2)c2nc3c(F)cc(F)cc3s2)cc1	inactive
O=C(O)/C=C/c1ccc(S(=O)(=O)N2CCCCCC2)cc1	inactive
COC(=O)C(Cc1c[nH]c2ccccc12)NC(=O)CCNC(=O)c1ccco1 (centres undefined)	inactive
COc1ccc(-c2cn3c(C)c(C(=O)Nc4cc(C)cc(C)c4)sc3n2)cc1	16.4 µM (active)
COc1ccc(C2OCC3(CO2)SC(=O)NC3=O)cc1OC (centres undefined)	inactive
CCOC(=O)c1ccc[n+](CC(=O)Nc2ccccc2OC(F)F)c1	inactive
CN1CCN(c2ccc(NC(=O)c3ccccc3)cc2)CC1	inactive
Cc1oc2ncn(CC(C)C)c(=O)c2c1C(=O)N1CCN(c2ccccc2F)CC1	inactive
CCOC(=O)C1=C(c2ccccc2)N=C2SCC(=O)N2C1c1ccc(O)c(OC)c1 (centres undefined)	inactive
CCOC(=O)N1CCN(CC(=O)Nc2ccc(F)cc2)CC1	inactive
CCOC(=O)[C@H]1[C@H]2COc3cc(OC)ccc3[C@@H]2N2C(=O)N(c3ccc(Br)cc3)C(=O)[C@@]12C	18.4 µM (active)
CC(=O)c1ccc(NC(=S)NC(=O)CC(C)C)cc1	inactive
C/C(CC(=O)Nc1ccc(C)cc1C)=N\NC(=O)C(C)C	inactive
CCOC(=O)c1nc(N)sc1C(=O)OCC	inactive
N#Cc1c(NC(=O)C2CCCO2)sc2c1CCCCC2 (centres undefined)	inactive
Cc1nc(N2CCCC2C(=O)O)c2oc3ccccc3c2n1 (centres undefined)	inactive
CC(C)C1C(=O)N(Cc2cn(CCC3OCCO3)nn2)CCS(=O)(=O)N1Cc1ccc(-c2ccccc2C(F)(F)F)cc1 (centres undefined)	25.9 µM (active)
NS(=O)(=O)c1ccc(CCNC(=S)Nc2ccc(S(N)(=O)=O)cc2)cc1	inactive

Compound	Potency
Cc1ccc(NS(=O)(=O)c2ccc(C(=O)NCCCN3CCOCC3)cc2)cc1	inactive
Nc1ccc(C(=O)N2CCN(S(=O)(=O)c3ccc(Cl)cc3)CC2)cc1[N+](=O)[O-]	inactive
CCC(C)C(NC(=O)C1CCC(=O)N1C(=O)OCc1ccccc1)C(=O)NC(C(=O)N1CCCC1C(N)=O)C(C)CC (centres undefined)	inactive
COc1cccc(C2C(C(=O)Nc3ccc(C)cc3C)=C(C)Nc3c(C(=O)Nc4ccccc4)cnn32)c1 (centres undefined)	inactive
CCn1c(C(C)C)n[nH]c1=S	inactive
Cc1ccc(-c2ccc(CN3C(C)C(=O)N(Cc4cn(CCC5OCCCO5)nn4)CCS3(=O)=O)cc2)cc1 (centres undefined)	23.1 µM (active)
CCOC(=O)[C@@H]1[C@H]2COc3cc(OC)ccc3[C@@H]2N2C(=O)N(c3cccc(C)c3)C(=O)[C@@]12C	inactive
COC(=O)c1nc(NC(=O)c2ccccc2)n[nH]1	inactive
CC(=O)Oc1ccc2c(c1)C(=O)c1ccccc1C2=O	inactive
CN(Cc1ccco1)S(=O)(=O)c1nnc(NC(=O)c2ccccc2)s1	inactive
COCCNc1cc(-c2c(C)noc2C)ncn1	inactive
Cc1cc(NC(=O)CCC(=O)N(CC(=O)NCC2CCCO2)c2ccccc2)no1 (centres undefined)	inactive
Cc1ccc2[nH]c(=O)c(CC(=O)O)c(-c3ccccc3)c2c1	inactive
CCOc1ccccc1NC(=O)Cn1c(=O)n(Cc2ccccc2)c(=O)c2c(C)c(C(=O)N(C)C)sc21	inactive
CC(=O)c1ccc2c(c1)c1ccccc1n2CC(C)C	inactive
O=C(CSc1nc2[nH]ncc2c(=O)[nH]1)Nc1ccc(F)cc1	inactive
Cc1cc(C(=O)NCCc2ccc(Cl)cc2)c(C)o1	inactive
COc1ccc(Nc2cc(Cl)ccc2C(=O)O)cn1	inactive
O=C(CCN1CCN(C/C=C/c2ccccc2)CC1)Nc1cccc(F)c1	inactive
Cc1ccc(S(=O)(=O)c2cn(Cc3ccccc3)c3cc(N4CCCC4)c(F)cc3c2=O)c(C)c1	9.2 µM (active)
Cc1[nH]n(C(N)=S)c(=O)c1N=Nc1ccc(Cl)cc1Cl	inactive
COc1ccc(N=C2C=CC(=O)O2)cc1	4.61 µM (active)
CCN(CC(=O)NC(C)C)C(=O)CCNC(=O)c1ccc(Cl)cc1	inactive
O=C1CN(C(=O)Nc2ccccc2C(F)(F)F)C(c2ccccc2)c2c(sc3c2CCCC3)N1 (centres undefined)	18.4 µM (active)
Cc1ccc2c(=O)c(C(=O)c3cccc(Cl)c3)cn(CC(=O)NCc3ccccc3)c2n1	inactive
COCCN1C2=C(COC(C)(C)C2)C(=S)NC1c1ccccc1 (centres undefined)	inactive

— PubChem BioAssay AID686978 (National Center for Advancing Translational Sciences (NCATS), 2013)
